Experimental data taken from ChEMBL document CHEMBL1961873, “Compounds: GSK PKIS; Assays: Nanosyn kinase panel” (2012).

What follows are molecules tested against Fibroblast growth factor receptor 3 (Homo sapiens) (UniProt P22607). Conditions: at 1 µM.
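Also: values reported are mean percent inhibition of FGFR3 activity.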

Sequence of Fibroblast growth factor receptor 3 (Homo sapiens) (P22607 23-806 limits assumed): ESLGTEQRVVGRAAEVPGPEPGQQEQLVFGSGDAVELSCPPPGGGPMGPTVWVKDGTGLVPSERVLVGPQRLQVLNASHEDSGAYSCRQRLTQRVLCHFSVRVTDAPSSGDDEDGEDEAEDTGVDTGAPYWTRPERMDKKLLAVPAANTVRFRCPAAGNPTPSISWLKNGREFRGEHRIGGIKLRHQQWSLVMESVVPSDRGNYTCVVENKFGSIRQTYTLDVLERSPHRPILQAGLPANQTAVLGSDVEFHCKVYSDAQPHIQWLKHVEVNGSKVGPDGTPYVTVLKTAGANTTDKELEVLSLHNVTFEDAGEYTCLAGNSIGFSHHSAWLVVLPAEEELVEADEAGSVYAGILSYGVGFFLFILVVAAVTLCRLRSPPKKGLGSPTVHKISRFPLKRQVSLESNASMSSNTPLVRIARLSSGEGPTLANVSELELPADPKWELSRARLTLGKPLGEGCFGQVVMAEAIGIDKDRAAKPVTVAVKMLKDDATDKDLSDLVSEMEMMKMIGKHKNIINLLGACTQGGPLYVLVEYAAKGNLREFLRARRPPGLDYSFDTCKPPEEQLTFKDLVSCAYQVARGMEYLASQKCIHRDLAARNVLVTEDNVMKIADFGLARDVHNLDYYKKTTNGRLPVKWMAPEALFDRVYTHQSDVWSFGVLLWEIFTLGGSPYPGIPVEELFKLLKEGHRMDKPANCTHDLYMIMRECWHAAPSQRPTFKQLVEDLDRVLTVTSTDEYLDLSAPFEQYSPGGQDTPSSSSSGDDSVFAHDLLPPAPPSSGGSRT

Compound | inhibition
Nc1nc(-c2ccccn2)c(-c2ccc3ncccc3n2)s1 | 4.97%
COc1cccc(-n2ncc3c(N/N=C/c4cccc(F)c4)ncnc32)c1 | -0.4%
CCn1c(-c2nonc2N)nc2c(C#CC(C)(C)O)nc(OC[C@@H](N)c3ccccc3)cc21 | -0.5%
COc1ccc(-c2coc3ncnc(N)c23)cc1 | 6.72%
Cc1cccc(-c2n[nH]cc2-c2ccc3ncccc3n2)n1 | 4.89%
Nc1ncnc2occ(-c3ccc(NC(=O)Nc4cc(C(F)(F)F)cc(C(F)(F)F)c4)cc3)c12 | 52.8%
[O-][S+]1CCN(Cc2ccc(-c3ccc4ncnc(Nc5ccc(OCc6ccccc6)c(F)c5)c4c3)o2)CC1 | 2.82%
Nc1nc(-c2ccc3c(c2)C(=Cc2cc(Br)c(O)c(Br)c2)C(=O)N3)cs1 | 1.45%
CC1=C(C(=O)Nc2ccc3[nH]ncc3c2)C(c2ccc3ccccc3c2)CC(=O)N1 (configuration not stated) | 22.8%
CS(=O)(=O)CCNCc1ccc(-c2ccc3ncnc(Nc4ccc(OCc5ccccc5)c(Cl)c4)c3c2)o1 | 4.98%
c1cnn2ncc(-c3ccnc(Nc4ccc5c(c4)OCCO5)n3)c2c1 | 15.7%
CN1CCC(C(=O)Nc2n[nH]c3nnc(-c4ccccc4)cc23)CC1 | 4.99%
Cn1cc(C=C2C(=O)Nc3cccnc32)c2ccccc21 | 47.8%
Cc1nnc(-c2ccc(C)c(-c3ccc(C(=O)Nc4cccc(C#N)c4)cc3)c2)o1 | 3.98%
CNC(=O)c1cncc(/C=C/c2c(Cl)cccc2Cl)c1 | 1.39%
N#Cc1c(NC(=O)c2cccc3ccccc23)sc2c1CCCC2 | 4.55%

Compound | inhibition
CCn1c(-c2nonc2N)nc2cnc(Oc3cccc(NC(=O)c4ccc(OCCN5CCOCC5)cc4)c3)cc21 | 1.9%
COc1ccccc1Nc1ncc(-c2ccccc2)o1 | 13.1%
COc1ccc(COc2ccc(Cc3cnc(N)nc3N)cc2OC)cc1 | 0.98%
CS(=O)(=O)Nc1ccc(N/C=C2\C(=O)Nc3ccccc32)cc1 | 25.5%
CC1=C(C(=O)Nc2ccc3[nH]ncc3c2)C(c2ccc(Cl)c(Cl)c2)CC(=O)N1 (configuration not stated) | 14.1%
COc1cc2ncn(-c3cc(O[C@@H](C)c4ccccc4Cl)c(C(N)=O)s3)c2cc1OC | 24.3%
NS(=O)(=O)c1cccc(-c2ccc3c(NC(=O)C4CC4)n[nH]c3c2)c1 | 0.44%
Nc1ncnc2occ(-c3ccc(NC(=O)Nc4cccc(C(F)(F)F)c4)cc3)c12 | 34.4%
CS(=O)(=O)CCNCc1ccc(-c2ccc3ncnc(Nc4ccc(OCc5cccc(F)c5)c(C(F)(F)F)c4)c3c2)o1 | 3.38%
O=C1Nc2ccc(C(=O)c3ccco3)cc2C1=Cc1cc(Cl)c(O)c(Cl)c1 | 19.1%
COc1cc2c(cc1Nc1nc(N3CCc4ccccc43)c3cc[nH]c3n1)N(C(=O)CN(C)C)CC2 | 0.84%
CCc1cccc(NC(=O)Nc2ccc(Oc3ccc4nc(NC(=O)OC)[nH]c4c3)cc2)c1 | 6.95%
CCN1CCC(CC(=O)Nc2n[nH]c3nc(-c4cccs4)c(Br)cc23)CC1 | -1.77%
Cc1ccc(NC(=O)c2ccnc(N3CCCC3)c2)cc1-c1ccc(C(=O)NCC2CC2)cc1 | 4.11%
CCn1c(-c2nonc2N)nc2c(C#CC(C)(C)O)nc(CN3CCCC3)cc21 | -0.76%
COc1cc(C)c(NC(=O)CN(C)C)cc1Nc1nc(Nc2cccc(F)c2C(N)=O)c2cc[nH]c2n1 | 1.03%
